Marburg entry inh: blocks Marburg virus binding to or entry into cells | Marburg virus pseudotyped entry inhibition, cell reporter | 300,000 compounds, 1.8% hits | Potency, µM (titrated, usually from 37.8 µM), hits mostly inhibitors | AID 540276; calls by dose curve; tested in HEK293 cells
Shiga inhibitor: blocks Shiga toxin action in Vero cells. Vero cells, Shiga toxin protein synthesis inhibition reporter. inhibition, % at 38.7 µM. 290,000 compounds, 9.2% hits. AID 2315; in the data active means inhibition mostly above about 28%, no sharp cut-off; inactive means mostly below about 43%
Lassa entry inh: blocks Lassa virus binding to or entry into cells; Potency, µM (series often up to 37.9 µM), usual class: inhibitors; 300,000 compounds, 1.2% hits; Lassa virus pseudotype entry inhibition, cell reporter; calls by dose curve; tested in HEK293 cells; further: nearly all actives have a fitted effect of over 50% in size
CHX counter: counter-screen hit for Shiga toxin inhibitors, cycloheximide | max response, % | cell reporter, cycloheximide protein synthesis inhibition counterscreen | 300,000 compounds, 12% hits; in the data active means max response mostly above about 13%, no sharp cut-off; inactive means mostly below about 14%; further: read at 38.3 µM for the half of the compounds with a filed dose
Hits are given with their value; – = inactive; ? = inconclusive; · = not tested or not shown; + = active, no number. Sampled rows, rich in hits. Any-hit rate of the full collection: about 12%.

SMILES	Marburg entry inh	Shiga inhibitor	Lassa entry inh	CHX counter
O=C(c1ccc(N2CCCS2(=O)=O)cc1)N1CCN(c2ccccc2)CC1	?	–	–	–
COC(=O)c1ccc(-c2ccc(C3C4C=CCC(C)C4C(=O)N3Cc3ccccc3)c(F)c2)cc1 (stereo not drawn)	·	–	·	–
CCCN(CC1CC1)C(=O)CCc1nnc(CCc2c[nH]c3ccccc23)o1	·	–	·	–
Cn1ccsc1=NC(=O)c1cccc(OC(F)F)c1	?	92.2	–	45.2
CCOC(=O)c1c(CS(=O)(=O)c2ccccc2)n(C)c2cc(Br)c(O)c(CN(C)C)c12	–	–	–	–
CC(C)CCNC(=O)CN(C(=O)CCC(=O)Nc1nccs1)c1ccc2c(c1)OCCO2	–	68.4	–	35.4
COc1ccc(C(=O)O/N=C(\N)Cc2ccc(Cl)cc2)cc1OC	?	–	11µM	–
O=C(CNS(=O)(=O)c1ccccc1)OCC(=O)c1ccc(OC(=O)c2ccccc2)cc1	–	32.1	–	15.2
COc1ccc(C(=O)N2CCCC(CNC(=O)c3ccc(F)cc3)C2)cc1OC (stereo not drawn)	·	–	·	24.6
O=C(NC1=NCCS1)c1cc(-c2ccc(-c3ccccc3)cc2)nc2ccccc12	?	–	?	24
COc1cccc(Nc2nc3ccccc3c(=O)[nH]2)c1	–	–	–	–
N#Cc1c(NC(=O)c2cc(C3CC3)on2)sc2c1CCC2	·	–	·	–
Cc1ccccc1C(=O)NNC(=O)C1CC(=O)N(Cc2ccccc2)C1 (stereo not drawn)	–	·	–	·
O=C(Nc1nc(-c2ccc(S(=O)(=O)N3CCOCC3)cc2)cs1)c1ccccc1	4µM	–	?	–
CC(=O)Nc1ccc(NC(=O)CSc2nc3ccccc3nc2N2CCC(C)CC2)cc1	–	–	?	19
O=C(O)c1cc(Cl)c(Cl)cc1C(=O)Nc1cccnc1	·	–	·	–
Cc1cccc(NC(=O)NC(C)CCc2ccccc2)c1 (stereo not drawn)	?	–	–	21
Cc1onc(-c2ccccc2Cl)c1C(=O)OCC(=O)c1ccc[nH]1	–	·	–	·
CCc1ccc(CN(Cc2ccco2)C(=O)c2ccc(OC)cc2)cc1	–	·	–	·
Nc1nnc(SCc2c(F)cccc2Cl)s1	?	–	–	–
CCOCCCn1c(SCC(=O)Nc2ccccc2)nc2ccccc2c1=O	–	–	?	–
O=C(CNC(=O)c1ccccc1)OCC(=O)c1ccccc1Cl	?	–	–	–
CCc1nnc(NC(=O)OCc2ccccc2)s1	–	60.1	–	19.8
Cc1[nH]c2ccccc2c1/C=N/n1cnnc1	–	–	–	–
Cc1cccc(-c2nc(Cn3c(SCc4cc(C)ccc4C)nc4ccncc43)c(C)o2)c1	–	·	–	·
SMILES	Marburg entry inh	Shiga inhibitor	Lassa entry inh	CHX counter
O=C(Nc1ccc(-c2nc3cccnc3s2)cc1)c1cccnc1Cl	?	57.5	3.55µM	66.4
O=C1NC(=S)N/C1=C/c1cccc2ccccc12	–	89	·	29
CC1=C(C(=O)Nc2ccc(Cl)cc2)C(c2ccccc2C)n2ncc(C(=O)Nc3ccc(C)cc3)c2N1 (stereo not drawn)	5.62µM	·	?	·
CC(CNC(=O)Cn1c(-c2cccs2)cc2ccccc21)c1ccccc1 (stereo not drawn)	·	·	–	·
Cc1cc(C(=O)N/N=C/c2ccc([N+](=O)[O-])o2)c(C)o1	·	–	·	–
COc1ccccc1N1C(=O)CC(Sc2n[nH]c(-c3cccc(C)c3)n2)C1=O (stereo not drawn)	–	–	–	–
O=C(Nc1ccc(F)cc1)c1cccc(C(=O)Nc2ccc(F)cc2)c1	·	–	·	–
COc1ccc(NC(=O)NCCC2=CCCCC2)cc1	·	71	·	28
COc1ccc(C(=O)NCCSc2ccccc2)cc1OC	–	64	–	33
Cc1cc(-c2nnc(-c3cc4ccccc4oc3=O)o2)c(C)n1-c1ccccc1	–	–	–	32
Cc1cccc(C2=N[C@@H](Cc3ccccc3)CO2)c1	·	+	·	49
Cc1oc2cc(O)cc(O)c2c(=O)c1-c1ccc2c(c1)OCCCO2	–	116	–	34
N#C/C(=C/c1ccc(N2CCCCC2)o1)c1cccc(F)c1	?	65	?	39
CC(=O)N1CCCc2cc(S(=O)(=O)N(C)CC(=O)Nc3ccc(Cl)cc3C)ccc21	·	·	–	·
CCOC(=O)c1c(NC(=O)CSc2cn(CCNC(=O)c3ccccc3OC)c3ccccc23)sc2c1CCC2	12.6µM	·	?	·
CCOc1ccc(NC(=S)NCc2ccco2)cc1	?	–	–	–
CC(C)C(=O)Nc1c2c(nn1-c1ccc(F)cc1)CS(=O)(=O)C2	–	–	–	–
Cc1cc(-c2nnc(-c3cccc(C(F)(F)F)c3)o2)no1	–	76.6	?	43.8
